Among all 5,500 compounds or so, about 2,000 (36%) were called active. Inconclusive results (about 18%) are left out. No stated cut-off is given here; in the data, active means normalized growth mostly below about 0.91 (no sharp cut-off); inconclusive means no clear call, values can overlap the other calls; inactive means mostly above about 0.92. This is one part of the list.
Assay: chemical genetic growth profiling, strain panel (AID 1159580);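 further: tested at 20 µM; growth read once vehicle control cultures reached saturation at 30 °C; 1 = growth at the plate median or of vehicle wells; lower values mean less growth of the strain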
Details: growth OD

Measured: normalized growth

CC1(C)O[C@H]2[C@H](O)C[C@](O)(C(N)=O)C[C@H]2O1
inactive: S. cerevisiae deletion strains, locus YJR075W, strain HOC1, hits give low values 1.03 | S. cerevisiae deletion strains, locus YKL009W, strain mrt4, hits give low values 1.04 | S. cerevisiae deletion strains, locus YKL068W, hits give low values 1.01 | S. cerevisiae deletion strains, locus YKL085W, strain MDH1 (second series), hits give low values 1.03 | S. cerevisiae deletion strains, locus YKL085W, strain MDH1, hits give low values 1.03 | S. cerevisiae deletion strains, locus YKL160W, strain elf1, hits give low values 1 | S. cerevisiae deletion strains, locus YKL190W, strain CNB1, hits give low values 1.02 | S. cerevisiae deletion strains, locus YKR001C, strain vps1, hits give low values 1.06 | S. cerevisiae deletion strains, locus YKR026C, strain gcn3, hits give low values 1.01 | S. cerevisiae deletion strains, locus YKR091W, strain srl3, hits give low values 1.02 | S. cerevisiae deletion strains, locus YLL001W, strain dnm1, hits give low values 0.999 | S. cerevisiae deletion strains, locus YLL026W, hits give low values 1.01 | S. cerevisiae deletion strains, locus YLL041C, strain sdh2, hits give low values 1.02 | S. cerevisiae deletion strains, locus YLR027C, strain aat2, hits give low values 1.03 | S. cerevisiae deletion strains, locus YLR039C, strain RIC1, hits give low values 1.25 | S. cerevisiae deletion strains, locus YLR058C, strain SHM2, hits give low values 1.04 | S. cerevisiae deletion strains, locus YLR102C, strain apc9, hits give low values 1.01 | S. cerevisiae deletion strains, locus YLR113W, strain HOG1, hits give low values 1.02 | S. cerevisiae deletion strains, locus YLR221C, strain rsa3, hits give low values 1.02 | S. cerevisiae deletion strains, locus YLR258W, strain gsy2, hits give low values 1.01 | S. cerevisiae deletion strains, locus YLR262C, strain YPT6 (second series), hits give low values 1.08 | S. cerevisiae deletion strains, locus YLR268W, strain sec22, hits give low values 1.05 | S. cerevisiae deletion strains, locus YLR320W, strain mms22, hits give low values 1.03 | S. cerevisiae deletion strains, locus YLR330W, strain CHS5, hits give low values 1.02 | S. cerevisiae deletion strains, locus YLR342W, strain FKS1 (second series), hits give low values 1.03 | S. cerevisiae deletion strains, locus YLR342W, strain FKS1, hits give low values 1.01 | S. cerevisiae deletion strains, locus YLR357W, strain rsc2, hits give low values 1.01 | S. cerevisiae deletion strains, locus YLR370C, strain arc18, hits give low values 1.02 | S. cerevisiae deletion strains, locus YLR371W, strain rom2, hits give low values 1.05 | S. cerevisiae deletion strains, locus YLR384C, strain iki3, hits give low values 1.02 | S. cerevisiae deletion strains, locus YLR418C, strain cdc73, hits give low values 1.09 | S. cerevisiae deletion strains, locus YML016C, strain PPZ1, hits give low values 1.03 | S. cerevisiae deletion strains, locus YML032C, strain rad52, hits give low values 1.03 | S. cerevisiae deletion strains, locus YML120C, strain ndi1, hits give low values 1.01 | S. cerevisiae deletion strains, locus YML124C, strain tub3, hits give low values 1.02 | S. cerevisiae deletion strains, locus YMR058W, strain fet3, hits give low values 1.02 | S. cerevisiae deletion strains, locus YMR078C, strain ctf18, hits give low values 1.03 | S. cerevisiae deletion strains, locus YMR125W, strain sto1, hits give low values 1 | S. cerevisiae deletion strains, locus YMR129W, hits give low values 1.01 | S. cerevisiae deletion strains, locus YMR205C, strain PFK2, hits give low values 1.02 | S. cerevisiae deletion strains, locus YMR223W, strain ubp8, hits give low values 1.05 | S. cerevisiae deletion strains, locus YMR231W, strain pep5, hits give low values 1.01 | S. cerevisiae deletion strains, locus YMR307W, strain GAS1, hits give low values 1.27 | S. cerevisiae deletion strains, locus YNL067W, strain RPL9B, hits give low values 1.01 | S. cerevisiae deletion strains, locus YNL071W, strain lat1, hits give low values 1.03 | S. cerevisiae deletion strains, locus YNL153C, strain GIM3, hits give low values 1.05 | S. cerevisiae deletion strains, locus YNL183C, strain NPR1, hits give low values 0.945 | S. cerevisiae deletion strains, locus YNL209W, strain ssb2, hits give low values 1.02 | S. cerevisiae deletion strains, locus YNL233W, strain BNI4, hits give low values 1.07 | S. cerevisiae deletion strains, locus YNL248C, strain rpa49, hits give low values 1.01 | S. cerevisiae deletion strains, locus YNL250W, strain rad50, hits give low values 1.06 | S. cerevisiae deletion strains, locus YNL271C, strain bni1, hits give low values 1.04 | S. cerevisiae deletion strains, locus YNL298W, strain CLA4, hits give low values 1.02 | S. cerevisiae deletion strains, locus YNL307C, strain MCK1, hits give low values 1.03 | S. cerevisiae deletion strains, locus YNL322C, strain KRE1 (second series), hits give low values 1.01 | S. cerevisiae deletion strains, locus YNL322C, strain KRE1, hits give low values 1.02 | S. cerevisiae deletion strains, locus YNR049C, strain mso1, hits give low values 1.02 | S. cerevisiae deletion strains, locus YNR052C, strain pop2, hits give low values 1.03 | S. cerevisiae deletion strains, locus YOL012C, strain htz1 0.602 | S. cerevisiae deletion strains, locus YOL147C, strain pex11, hits give low values 1.01 | S. cerevisiae deletion strains, locus YOR001W, strain rrp6, hits give low values 1.04 | S. cerevisiae deletion strains, locus YOR061W, strain CKA2, hits give low values 1.03 | S. cerevisiae deletion strains, locus YOR069W, strain VPS5, hits give low values 1.02 | S. cerevisiae deletion strains, locus YOR070C, strain gyp1, hits give low values 1.01 | S. cerevisiae deletion strains, locus YOR080W, strain dia2, hits give low values 1.01 | S. cerevisiae deletion strains, locus YOR083W, strain WHI5, hits give low values 1.02 | S. cerevisiae deletion strains, locus YOR106W, strain vam3, hits give low values 1.01 | S. cerevisiae deletion strains, locus YOR136W, strain idh2, hits give low values 1.04 | S. cerevisiae deletion strains, locus YOR144C, strain elg1, hits give low values 1.01 | S. cerevisiae deletion strains, locus YOR184W, strain ser1, hits give low values 1.06 | S. cerevisiae deletion strains, locus YOR231W, strain MKK1, hits give low values 0.989 | S. cerevisiae deletion strains, locus YOR265W, strain rbl2, hits give low values 1.01 | S. cerevisiae deletion strains, locus YOR270C, strain vph1, hits give low values 1.06 | S. cerevisiae deletion strains, locus YOR290C, strain snf2, hits give low values 1.03 | S. cerevisiae deletion strains, locus YOR316C, strain cot1, hits give low values 1.02 | S. cerevisiae deletion strains, locus YPL051W, strain arl3, hits give low values 0.997 | S. cerevisiae deletion strains, locus YPL055C, strain LGE1, hits give low values 1.09 | S. cerevisiae deletion strains, locus YPL078C, strain atp4, hits give low values 1.01 | S. cerevisiae deletion strains, locus YPL106C, strain sse1, hits give low values 0.996 | S. cerevisiae deletion strains, locus YPL240C, strain hsp82, hits give low values 1.01 | S. cerevisiae deletion strains, locus YPL241C, strain CIN2, hits give low values 1.02 | S. cerevisiae deletion strains, locus YPL256C, strain CLN2, hits give low values 0.995 | S. cerevisiae deletion strains, locus YPR119W, strain clb2, hits give low values 1.03 | S. cerevisiae deletion strains, locus YPR141C, strain kar3, hits give low values 1.03 | S. cerevisiae deletion strains, locus YPR163C, strain tif3, hits give low values 1.04 | S. cerevisiae deletion strains, locus YPR167C, strain met16, hits give low values 1.04 | S. cerevisiae deletion strains, strain wtn01, hits give low values 1.03 | S. cerevisiae strains, strain wild type, hits give low values 1.06

Reference: PubChem BioAssay AID1159580 (chemical genetic matrix, 2015)
